Reference: PubChem BioAssay (Tox21)
Values joined by “and” are separate entries in the source; they are usually repeats but may differ in a detail not shown here. Equal entries are not always repeated. Results filed as inconclusive are left out. The source holds several records for some structures; these can differ, active in one and inactive in another. Active and inactive are the calls of the source. Calls come from the whole dose curve; as a rule, active = well fitted curve in the direction sought with a large enough effect in the repeat runs; inconclusive = weak or mixed curves; inactive = no such curve, though single readings can be large; an effect the other way counts as inactive or inconclusive.
% is set by controls: 0 for no effect and ±100 for the full control effect; potency is the fitted concentration of half-maximal effect.
Note: nearly all actives have a fitted effect of over 50% in size.

Experiment: qHTS RealTime-Glo MT Cell Viability Assay in HepG2 cells - 16 hour (AID 1224885)
Conditions: RealTime-Glo luminescence; series mostly up to 76.8 µM; activity change, negative = cytotoxic: at the top concentration
In short: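 Luminescence read-out: viable HepG2 cells reduce a prosubstrate to a NanoLuc substrate, giving a signal proportional to live cell number. Reads taken at 0, 8, 16, 24, 32 and 40 h of compound exposure at 37 C.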
With `Cc1cc(Cc2cc(C)cc(C(C)(C)C)c2O)c(O)c(C(C)(C)C)c1` the Potency was 43.9 µM (active) and 43.6 µM (active).
With `CCC(=O)/C=C/C1C(C)=CCCC1(C)C` (stereo not given) the Potency was “inactive”.
For `NC12CC3CC(CC(C3)C1)C2`, the “activity change, negative = cytotoxic” value was 1.52% [at 35.3 µM] (inactive).
In the case of `CC(C)CCOC(=O)c1ccc(N(C)C)cc1`, the “activity change, negative = cytotoxic” value is reported as -6.31% [at 35.3 µM] (inactive).
In the case of `CC(=O)Nc1ccc(C(=O)CCl)cc1`, the “activity change, negative = cytotoxic” value is reported as 0.332% (inactive).
In the case of `Cc1scc2c1N(C(=O)CN1CCN(C)CC1)c1ccccc1NC2=O`, the “activity change, negative = cytotoxic” value is reported as 2.19% [at 35.3 µM] (inactive).
In the case of `COC(=O)/C=C/c1ccccc1`, the Potency is reported as “inactive”.
For `CCc1cc(C(C)(C)C)c(O)c(C(C)(C)C)c1`, the Potency was “inactive”.
In the case of `COC(=O)c1cccc(C(=O)OC)c1`, the Potency is reported as “inactive”.
In the case of `O=C1OC2(c3ccc(O)cc3Oc3cc(O)ccc32)c2ccccc21`, the “activity change, negative = cytotoxic” value is reported as -29.6% (inactive).
For `CCN(CC)C(=S)SSC(=S)N(CC)CC`, the Potency was 141 nM (active).
With `CC(=O)N[C@@H](CS)C(=O)O` the Potency was “inactive”.
With `c1ccc2cc3c(ccc4ccccc43)cc2c1` the Potency was “inactive”.
With `COc1ccc(CCN2CCC(Nc3nc4ccccc4n3Cc3ccc(F)cc3)CC2)cc1` the Potency was 28.1 µM (active) and 21.3 µM (active).
In the case of `c1ccc2c(c1)CCCC2C1=NCCN1` (stereo not given), the “activity change, negative = cytotoxic” value is reported as -1.52% [at 35.3 µM] (inactive).
In the case of `CCn1c2ccccc2c2cc(N)ccc21`, the Potency is reported as “inactive”.
In the case of `CC1COC(=O)O1` (stereo not given), the Potency is reported as “inactive”.
In the case of `CO[Si](OC)(OC)c1ccccc1`, the “activity change, negative = cytotoxic” value is reported as -0.886% (inactive).
With `CCC(C)(Oc1ccc(C2(c3ccc(OC(C)(CC)C(=O)O)cc3)CCCCC2)cc1)C(=O)O` (stereo not given) the “activity change, negative = cytotoxic” value was 6.7% [at 35.3 µM] (inactive).
In the case of `C#CC(C)(CC)OC(=O)c1ccccc1C(=O)O` (stereo not given), the “activity change, negative = cytotoxic” value is reported as 2.94% [at 35.3 µM] (inactive).
For `O=C(OCc1ccccc1)c1ccc(O)cc1`, the Potency was “inactive”.
In the case of `NC(N)=NC(=O)Cc1c(Cl)cccc1Cl`, the “activity change, negative = cytotoxic” value is reported as -0.269% [at 35.3 µM] (inactive).
With `O=Nc1ccc(Nc2ccccc2)cc1` the Potency was 43600 nM (active).
For `C/C=C/c1ccc(OCC)c(O)c1`, the Potency was “inactive”.
For `COC(c1ccccc1)(c1ccccc1)[C@H](Oc1nc(C)cc(C)n1)C(=O)O`, the “activity change, negative = cytotoxic” value was 2.04% [at 35.3 µM] (inactive).
In the case of `Nc1cc(S(=O)(=O)O)cc2cc(S(=O)(=O)O)cc(O)c12`, the “activity change, negative = cytotoxic” value is reported as -4.56% (inactive).
For `CCOc1ccc2c(c1)C(C)=CC(C)(C)N2`, the Potency was “inactive”.
With `c1ccc2n[nH]nc2c1` the Potency was “inactive”.

Experiment: qHTS RealTime-Glo MT Cell Viability Assay in HEK293 cells - 24 hour (AID 1224886); for activity change, negative = cytotoxicity: top concentration of the series differs between compounds
Conditions: RealTime-Glo luminescence; series mostly up to 76.8 µM; activity change, negative = cytotoxicity: at the top concentration
In short: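 Nonlytic real-time viability readout: viable cells convert prosubstrate to NanoLuc substrate, giving luminescence proportional to live cell number. HEK293, 600 cells/well, compound added after 5 h, continuous culture at 37 C.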
For `Cc1cc(Cc2cc(C)cc(C(C)(C)C)c2O)c(O)c(C(C)(C)C)c1`, the Potency was 12.4 µM (active) and 15.5 µM (active).
In the case of `CCn1cc(C(=O)O)c(=O)c2cc(F)c(N3CCNC(C)C3)c(F)c21` (stereo not given), the “activity change, negative = cytotoxicity” value is reported as 17.4% [at 35.3 µM] (inactive).
For `Nc1cc(Cl)c(-c2cc(Cl)c(N)cc2Cl)cc1Cl`, the Potency was 11 µM (active).
For `CCC(=O)/C=C/C1C(C)=CCCC1(C)C` (stereo not given), the Potency was “inactive”.
For `NC12CC3CC(CC(C3)C1)C2`, the “activity change, negative = cytotoxicity” value was -3.08% [at 35.3 µM] (inactive).
For `CC(C)CCOC(=O)c1ccc(N(C)C)cc1`, the “activity change, negative = cytotoxicity” value was -0.0905% [at 35.3 µM] (inactive).
With `CC(C)C(=O)c1c(C(C)C)nn2ccccc12` the “activity change, negative = cytotoxicity” value was 1.99% [at 35.3 µM] (inactive).
In the case of `CC(=O)Nc1ccc(C(=O)CCl)cc1`, the Potency is reported as “inactive and 19.5 µM (active)”.
With `Cc1scc2c1N(C(=O)CN1CCN(C)CC1)c1ccccc1NC2=O` the “activity change, negative = cytotoxicity” value was 4.24% [at 35.3 µM] (inactive).
For `COC(=O)/C=C/c1ccccc1`, the “activity change, negative = cytotoxicity” value was -1.64% (inactive).
With `CCc1cc(C(C)(C)C)c(O)c(C(C)(C)C)c1` the Potency was “inactive”.
For `COC(=O)c1cccc(C(=O)OC)c1`, the Potency was “inactive”.
For `O=C1OC2(c3ccc(O)cc3Oc3cc(O)ccc32)c2ccccc21`, the Potency was “inactive”.
With `CC1=C(C=O)C(C)(C)CC=C1` the “activity change, negative = cytotoxicity” value was 0.0298% (inactive).
For `Nc1ccc2cc3ccccc3cc2c1`, the Potency was “inactive”.
For `Cc1cc(C2(c3cc(C)c(O)cc3C)OS(=O)(=O)c3ccccc32)c(C)cc1O`, the Potency was “inactive”.
In the case of `CCN(CC)C(=S)SSC(=S)N(CC)CC`, the Potency is reported as 195 nM (active) and 100 nM (active) and 13.4 µM (active).
In the case of `CC(=O)N[C@@H](CS)C(=O)O`, the Potency is reported as “inactive”.
In the case of `c1ccc2cc3c(ccc4ccccc43)cc2c1`, the Potency is reported as “inactive”.
In the case of `COc1ccc(CCN2CCC(Nc3nc4ccccc4n3Cc3ccc(F)cc3)CC2)cc1`, the Potency is reported as 6.3 µM (active) and 10.7 µM (active).
With `c1ccc2c(c1)CCCC2C1=NCCN1` (stereo not given) the “activity change, negative = cytotoxicity” value was 4.43% [at 35.3 µM] (inactive).
In the case of `CCn1c2ccccc2c2cc(N)ccc21`, the Potency is reported as “inactive”.
With `CC1COC(=O)O1` (stereo not given) the Potency was “inactive”.
For `Cc1cccc([N+](=O)[O-])c1C(=O)O`, the “activity change, negative = cytotoxicity” value was -4.86% (inactive).
In the case of `CO[Si](OC)(OC)c1ccccc1`, the “activity change, negative = cytotoxicity” value is reported as 0.0773% (inactive).
For `CCC(C)(Oc1ccc(C2(c3ccc(OC(C)(CC)C(=O)O)cc3)CCCCC2)cc1)C(=O)O` (stereo not given), the “activity change, negative = cytotoxicity” value was 8.95% [at 35.3 µM] (inactive).
In the case of `C#CC(C)(CC)OC(=O)c1ccccc1C(=O)O` (stereo not given), the “activity change, negative = cytotoxicity” value is reported as 0.668% [at 35.3 µM] (inactive).
In the case of `O=C(OCc1ccccc1)c1ccc(O)cc1`, the “activity change, negative = cytotoxicity” value is reported as -19.3% [at 35.3 µM] (inactive).
With `NC(N)=NC(=O)Cc1c(Cl)cccc1Cl` the “activity change, negative = cytotoxicity” value was -17.5% [at 35.3 µM] (inactive).
In the case of `O=Nc1ccc(Nc2ccccc2)cc1`, the Potency is reported as 6.96 µM (active) and 9.77 µM (active).
With `CCCCN(CCO)CCCC` the “activity change, negative = cytotoxicity” value was 1.75% (inactive).
For `C/C=C/c1ccc(OCC)c(O)c1`, the Potency was “inactive”.
In the case of `C=C(C)C(=O)O`, the Potency is reported as “inactive”.
With `COC(c1ccccc1)(c1ccccc1)[C@H](Oc1nc(C)cc(C)n1)C(=O)O` the “activity change, negative = cytotoxicity” value was -2.38% [at 35.3 µM] (inactive).
In the case of `Nc1cc(S(=O)(=O)O)cc2cc(S(=O)(=O)O)cc(O)c12`, the “activity change, negative = cytotoxicity” value is reported as -14.7% (inactive).
For `CCOc1ccc2c(c1)C(C)=CC(C)(C)N2`, the Potency was “inactive”.
With `c1ccc2n[nH]nc2c1` the Potency was “inactive”.
In the case of `CCCNC(C)C(=O)Nc1ccccc1C` (stereo not given), the “activity change, negative = cytotoxicity” value is reported as -8.95% [at 35.3 µM] (inactive).

Experiment: qHTS RealTime-Glo MT Cell Viability Assay in HEK293 cells - 8 hour (AID 1224887); for activity change, negative = cytotoxicity: top concentration of the series differs between compounds
Conditions: RealTime-Glo luminescence; series mostly up to 76.8 µM; activity change, negative = cytotoxicity: at the top concentration
In short: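 Cells were seeded together with NanoLuc luciferase and a prosubstrate that viable cells reduce to a luciferase substrate. After a 5 h incubation at 37 C/5% CO2, compounds were added and luminescence was measured repeatedly during 40 h of treatment.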
With `CCn1cc(C(=O)O)c(=O)c2cc(F)c(N3CCNC(C)C3)c(F)c21` (stereo not given) the “activity change, negative = cytotoxicity” value was 20.1% [at 35.3 µM] (inactive).
With `Nc1cc(Cl)c(-c2cc(Cl)c(N)cc2Cl)cc1Cl` the “activity change, negative = cytotoxicity” value was -24.5% (inactive).
In the case of `CC(C)C(=O)c1c(C(C)C)nn2ccccc12`, the “activity change, negative = cytotoxicity” value is reported as -6.54% [at 35.3 µM] (inactive).
In the case of `COC(=O)/C=C/c1ccccc1`, the “activity change, negative = cytotoxicity” value is reported as 0.296% (inactive).
In the case of `CCc1cc(C(C)(C)C)c(O)c(C(C)(C)C)c1`, the Potency is reported as “inactive”.
With `COC(=O)c1cccc(C(=O)OC)c1` the Potency was “inactive”.
With `CC1=C(C=O)C(C)(C)CC=C1` the “activity change, negative = cytotoxicity” value was 0.408% (inactive).
In the case of `Nc1ccc2cc3ccccc3cc2c1`, the Potency is reported as “inactive”.
For `Cc1cc(C2(c3cc(C)c(O)cc3C)OS(=O)(=O)c3ccccc32)c(C)cc1O`, the Potency was “inactive”.
With `CCN(CC)C(=S)SSC(=S)N(CC)CC` the Potency was 13.8 µM (active) and 18.5 µM (active).
With `Cc1cccc([N+](=O)[O-])c1C(=O)O` the “activity change, negative = cytotoxicity” value was -5.97% (inactive).
With `CCCCN(CCO)CCCC` the “activity change, negative = cytotoxicity” value was 4.05% (inactive).
For `C=C(C)C(=O)O`, the Potency was “inactive”.
For `CCCNC(C)C(=O)Nc1ccccc1C` (stereo not given), the “activity change, negative = cytotoxicity” value was -10.9% [at 35.3 µM] (inactive).
